In PubChem BioAssay AID990 (National Center for Advancing Translational Sciences (NCATS), 2007):
Active and inactive are the calls of the source.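 How the source made its calls: active means compound that made reporter-free parental cells show up as glowing objects under laser imaging, so likely a fluorescent false positive; inactive means the rest.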

test: Parental Cell Counter Screen Assay for Epigenetic Modulators; details: parental c127i cells, compound fluorescence imaging, 30 h
Text: NIH Molecular Libraries Screening Centers Network [MLSCN] NIH Chemical Genomics Center [NCGC] MLSCN Grant: 1 X01 MH079860-01 Assay Provider: Elisabeth D. Martinez, University of Texas SW Medical Center NCGC Assay Overview: This assay is a counter screen for the Locus Derepression (LDR) assay (PubChem AID 597). The LDR assay detects the derepression of a GFP reporter that is stably integrated in a region of the genome of murine c127i mammary cells that is presumably silenced. Compounds that cause derepression of the locus to express GFP are identified by enumerating GFP positive cells using a laser-scanning microplate cytometer. […] Compounds active in the parental c127i cells are likely fluorescent.
NCGC Assay Protocol Summary: Two hundred and fifty cells in 5 uL per well were dispensed into black, clear-bottom 1536-well plates. Twenty-three nL compound was transferred to the assay plate and cells were incubated 30 hours at 37 C. Medium was removed, cells were washed two times with PBS, and fluorescent cells were enumerated as objects between the sizes of 20 to 120 um width and depth using a laser-scanning microplate imager (Acumen Explorer Ex3, TTP Labtech).

| SMILES | outcome | Potency |
| --- | --- | --- |
| CCNc1nc(NCC)nc(-n2nc(C)cc2C)n1 | inactive | – |
| c1ccc(Nc2nc(Nc3ccccc3)nc(-n3cccn3)n2)cc1 | inactive | – |
| Oc1c(C(Nc2ccccn2)c2ccco2)cc(Cl)c2cccnc12 (stereo not given) | inactive | – |
| CC(/C=C/C(=O)NO)=C\[C@@H](C)C(=O)c1ccc(N(C)C)cc1 | inactive | – |
| O=C1OCCC1Sc1cccc2cccnc12 (stereo not given) | inactive | – |
| COc1ccc(C)cc1NC(c1ccccn1)c1ccc2cccnc2c1O (stereo not given) | inactive | – |
| COc1cccc(C(=O)NC(c2ccco2)c2cc(Cl)c3cccnc3c2O)c1 (stereo not given) | inactive | – |
| CCNc1nc(NCC)nc(-n2cc(C(=O)c3cc(Cl)ccc3O)cn2)n1 | inactive | – |
| O=C(CC(c1ccco1)S(=O)(=O)c1ccccc1)c1ccc(F)cc1 (stereo not given) | inactive | – |
| O=C(CSc1cccc2cccnc12)NCc1ccccc1 | inactive | – |
| COc1ccc(C)cc1N=Nc1ccc(O)c2ncccc12 | inactive | – |
| Oc1c(C(Nc2ccccn2)c2ccccn2)ccc2cccnc12 (stereo not given) | inactive | – |
| CN1C(=S)SC(c2ccccc2)N(C)C1c1ccccc1 (stereo not given) | inactive | – |
| O=C(CSc1cccc2cccnc12)Nc1ccccc1 | inactive | – |
| Cc1cc(NC(c2ccccn2)c2ccc3cccnc3c2O)no1 (stereo not given) | inactive | – |
| O=C(Oc1cccc2cccnc12)c1ccc(Br)o1 | inactive | – |
| CCN(CC)c1ccc2cc(-c3nc4ccccc4[nH]3)c(=O)oc2c1 | – | 410 nM [fluorescent] (active) |
| CCN1CSC(=S)N(CC)C1 | inactive | – |
| COc1ccc(NC(c2ccccn2)c2ccc3cccnc3c2O)cc1 (stereo not given) | inactive | – |
| O=C(CSc1cccc2cccnc12)N1CCCC1 | inactive | – |

| SMILES | outcome | Potency |
| --- | --- | --- |
| Cc1cc(C)n(-c2nc(N(C)C)nc(N(C)C)n2)n1 | inactive | – |
| O=C(Cc1ccccc1)NC(c1ccco1)c1ccc2cccnc2c1O (stereo not given) | inactive | – |
| CCOCc1ccc(O)c2ncccc12 | inactive | – |
| Oc1ccc(COCc2ccccc2)c2cccnc12 | inactive | – |
| CC(C)C(=O)NC(c1ccc(C(C)C)cc1)c1cc(Cl)c2cccnc2c1O (stereo not given) | inactive | – |
| Cc1ccc(N=Nc2ccc(O)c3ncccc23)cc1C | inactive | – |
| COc1ccc(C(=O)NC(c2ccco2)c2cc(Cl)c3cccnc3c2O)cc1 (stereo not given) | inactive | – |
| COCc1cc(CN2CCN(C)CC2)c(O)c2ncccc12 | inactive | – |
| O=Nc1ccc(O)c2ncccc12 | inactive | – |
| COC(=O)c1cccc(NC(c2ccccn2)c2ccc3cccnc3c2O)c1 (stereo not given) | inactive | – |
| c1cnn(-c2nc(N3CCOCC3)nc(N3CCOCC3)n2)c1 | inactive | – |
| Oc1c(C(Nc2ccccc2C(F)(F)F)c2ccccn2)ccc2cccnc12 (stereo not given) | inactive | – |
| CC(C)C(=O)NC(c1ccc(N(C)C)cc1)c1ccc2cccnc2c1O (stereo not given) | inactive | – |
| Cc1cc(C)n(-c2nc(NC(C)C)nc(NC(C)C)n2)n1 | inactive | – |
| CC(C)C(=O)NC(c1cccs1)c1cc(Cl)c2cccnc2c1O (stereo not given) | inactive | – |
| CN1CCN(Cc2cc(Cl)c3cccnc3c2O)CC1 | inactive | – |
| COc1ccc(C(NC(=O)C(C)C)c2ccc3cccnc3c2O)cc1 (stereo not given) | inactive | – |
| Cc1cc(C)n(-c2nc(NC(C)(C)C)nc(NC(C)(C)C)n2)n1 | inactive | – |
| CC(C)C(=O)NC(c1ccco1)c1cc([N+](=O)[O-])c2cccnc2c1O (stereo not given) | inactive | – |
| Cc1cc(C)n(-c2nc(NC(C)C)nc(NC(C)(C)C)n2)n1 | inactive | – |
